Experimental data taken from PubChem BioAssay AID1014 (NMMLSC, 2008).
The source made the active and inactive calls. Cut-off read from the data, not from the text of the source: active = inhibition of mean fluorescence above about 33%; inactive = the rest.

test: quorum sensing inhibitors in bacterial reporter, SAR follow-up, flow cytometry, SAR analogs (AID 1014); details: at 20 µM, stronger effect = higher value; inhibition of percent positive cells: flow cytometry fluorescence, measured here: percent reporter-positive cells;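 note: Staphylococcus aureus RN6390 with RNAIII-GFP reporter stimulated by AIP; bacteria incubated with compound for 3 hours at 37 °C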

Row | SMILES | inhibition of mean fluorescence | inhibition of percent positive cells
1 | CC(NC(=O)c1cccc(F)c1)C(c1cccs1)N1CCN(c2ccccc2F)CC1 (stereo not given) | 16.4% (inactive) | 0.2%
2 | CC(C)(C)c1ccc(S(=O)(=O)c2nnn3c2nc(Nc2ccccc2)c2ccccc23)cc1 | -15.5% (inactive) | -0.9%
3 | CC(=O)c1cc2c(cc1NC(=O)CN1CCN(C(c3ccccc3)c3ccccc3)CC1)OCO2 | 38.7% (active) | 0.4%
4 | CC1CCCN(C(C(=O)Nc2ccc(C(C)C)cc2)c2ccc3c(c2)OCO3)C1 (stereo not given) | 23.8% (inactive) | 0.5%
5 | O=C(Nc1ccc2c(c1)OCO2)C1CCN(C(=O)c2cnn(-c3ccccc3)c2-n2cccc2)CC1 | -13.6% (inactive) | -0.1%
6 | CN1CCN(C(C(=O)NC2CCCCC2)c2cc3c(cc2[N+](=O)[O-])OCO3)CC1 (stereo not given) | -5.8% (inactive) | -0.4%
7 | CC(C)c1ccc(NC(=O)C(c2ccc3c(c2)OCO3)N2CCc3ccccc32)cc1 (stereo not given) | 26.3% (inactive) | -1.6%
8 | O=C(NCC(c1cccnc1)N1CCN(c2ccc(F)cc2)CC1)c1ccccc1F (stereo not given) | -2.2% (inactive) | 0.3%
9 | Cc1ccc2occ(/C=C/C(=O)c3ccc(O)cc3)c(=O)c2c1 | -0.6% (inactive) | -0.1%
10 | COc1cc(Nc2cc(C)nc3nc(C)nn23)c(C(=O)O)cc1OC | -11.6% (inactive) | 0.5%
11 | Cc1ccc(S(=O)(=O)c2nnn3c2nc(Nc2ccc(Oc4ccccc4)cc2)c2cc(Cl)ccc23)cc1 | -19.1% (inactive) | -0.5%
12 | N#Cc1c(NC(=O)CCN2C(=O)c3ccccc3C2=O)oc(-c2ccccc2)c1-c1ccccc1 | 19.7% (inactive) | -0.3%
13 | O=C(CN1C(=O)c2ccccc2C1=O)N=C1NC(=O)CS1 | 3.2% (inactive) | -1.2%
14 | Cc1ccc(Nc2c(C(=O)O)cc([N+](=O)[O-])cc2[N+](=O)[O-])cc1Cl | -19.5% (inactive) | -0.4%
15 | N#Cc1c(NC(=O)COc2ccccc2)sc2c1CCCC2 | -5% (inactive) | 2.5%
16 | CCOC(=O)c1c(COc2ccccc2)oc2ccc(O)cc12 | -1.1% (inactive) | -0.9%
17 | CC(C)c1ccc(NC(=O)C(c2cc3c(cc2[N+](=O)[O-])OCO3)N2CCCCC2)cc1 (stereo not given) | 29% (inactive) | -0.2%
18 | Cc1ccccc1Nc1c(F)c(F)c(F)c(F)c1C(=O)O | -18.8% (inactive) | -1.9%
19 | O=C(O)c1cccnc1Nc1cccc(SC(F)(F)F)c1 | 64.5% (active) | 8.8%
20 | Cc1ccc(Nc2nc3c(S(=O)(=O)c4ccccc4)nnn3c3ccccc23)cc1 | -19% (inactive) | 0.4%

Row | SMILES | inhibition of mean fluorescence | inhibition of percent positive cells
21 | O=C(Nc1ccc2c(c1)OCO2)C1CCCN(C(=O)c2cnn(-c3ccccc3)c2-n2cccc2)C1 (stereo not given) | -23.9% (inactive) | 0.1%
22 | Cc1cc(C)nc(Nc2ccccc2C(=O)O)n1 | 22.7% (inactive) | -0.8%
23 | CN(C)c1ccc(Nc2c(C(=O)O)cc([N+](=O)[O-])cc2[N+](=O)[O-])cc1 | 10.4% (inactive) | 5.2%
24 | COc1ccc(C(=O)NCC(c2cccnc2)N2CCN(c3ccccc3F)CC2)cc1 (stereo not given) | -7.6% (inactive) | -0.9%
25 | O=C(O)c1c(F)c(F)c(F)c(F)c1Nc1cccc(C(F)(F)F)c1 | 6% (inactive) | -0.1%
26 | O=C(NCCN1CCN(c2ccccc2F)CC1)c1ccc2c(Cl)c3c(nc2c1)CCCC3 | 4.8% (inactive) | -0.2%
27 | CC(C)c1ccc(NC(=O)C(c2cc3c(cc2[N+](=O)[O-])OCO3)N2CCC(Cc3ccccc3)CC2)cc1 (stereo not given) | -12% (inactive) | -0.4%
28 | O=C(NCC(c1cccnc1)N1CCN(c2ccc(F)cc2)CC1)C1CCCCC1 (stereo not given) | -37% (inactive) | 0.5%
29 | O=C(NC1CCCC1)C(c1cc2c(cc1[N+](=O)[O-])OCO2)N1CCCC1 (stereo not given) | -3.7% (inactive) | -0.1%
30 | CC1CC(C)CN(C(C(=O)Nc2ccc(C(C)C)cc2)c2cc3c(cc2[N+](=O)[O-])OCO3)C1 (stereo not given) | -12.5% (inactive) | -0.1%
31 | COc1ccc(S(=O)(=O)c2nnn3c2nc(Nc2ccccc2C)c2ccccc23)cc1 | -17.1% (inactive) | 0.4%
32 | Cc1cc(C)cc(Nc2c(F)c(F)c(F)c(F)c2C(=O)O)c1 | 14% (inactive) | -0.2%
33 | Cc1[nH]nc(Nc2ccccc2C(=O)O)c1[N+](=O)[O-] | 0.1% (inactive) | 0.2%
34 | O=C(O)c1ccccc1Nc1cn2ncc([N+](=O)[O-])c2c(=O)[nH]1 | -1.7% (inactive) | -0.3%
35 | Cc1ccc(Nc2ncccc2C(=O)O)cc1 | -7.8% (inactive) | -1.3%
36 | Cc1ccc(S(=O)(=O)c2nnn3c2nc(Nc2ccc(C(C)C)cc2)c2ccccc23)cc1 | 12.6% (inactive) | -1.7%
37 | Cc1ccc(Nc2c(F)c(F)c(F)c(F)c2C(=O)O)cc1 | 9.9% (inactive) | -0.2%
38 | Cc1cccc(Nc2nc3c(S(=O)(=O)c4ccccc4)nnn3c3ccccc23)c1 | 3.1% (inactive) | 0.2%
39 | O=C(O)c1ccccc1Nc1ccccc1C(=O)O | 5.8% (inactive) | -0.5%
40 | COc1c(F)c(F)c(C(=O)O)c(Nc2ccc(C)cc2C)c1F | 67.8% (active) | 13.3%
